Screens (PubChem BioAssay)
GLP-1R agonist = GLP-1 receptor (human) agonism; P43220; HEK293 GLP-1R CRE-luciferase, luminescence, 4-6 h; cells express a hypersensitive GLP-1R form; Potency, µM (doses to about 45.6 µM), hits mostly activators; hit rate 0.007% among 380,000
ALOX12 inh = inhibitors of human 12S-lipoxygenase ALOX12; Potency, µM (doses to about 108 µM), actives largely listed as inhibitors; purified 12hLO, xylenol orange hydroperoxide absorbance; hit rate 1.1% among 580,000
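Purified human 12hLO at 150 nM in 25 mM Hepes, 0.01% Triton X-100, pH 7.0, preincubated 15 min at room temperature with compound. Reaction started with 40 uM arachidonic acid, 30 min at room temperature. Hydroperoxide measured by Fe-xylenol orange, 573/405 nm absorbance ratio.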
GLP-1R inv ag = acts as inverse agonist at human GLP-1 receptor | AID 624417 | Potency, µM (titrated, usually from 38.3 µM), actives largely listed as inhibitors | P43220 | hit rate 1.6% among 410,000 | HEK293 GLP-1R CRE-luciferase, luminescence, 24 h; GLP-1R form is constitutively active; note: nearly all actives have a fitted effect of over 55% in size
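Using stably transfected HEK293 (constitutively active GLP-1R, cAMP-luciferase reporter), compounds were incubated 24 hr and luciferase measured by luminescence.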
GRP78 ERSR act = ER stress response induction in glioma. Potency, µM, usual class: activators. hit rate 0.02% among 420,000. U87-MG GRP78 promoter luciferase reporter, 16 h; note: series mostly up to about 76 µM; nearly all actives have a fitted effect of over 35% in size
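Stably transfected U87-MG human glioma cells carrying a GRP78-based luminescent sensor were seeded at 1000 cells/well, pin-dosed with compounds and incubated 16 h. Luciferase reagent was then added, and end-point luminescence was read after 10 min at room temperature.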
GLS inh = glutaminase GLS (human) inhibition; hit rate 0.21% among 410,000; Potency, µM (titrated, usually from 45.5 µM), most hits filed as inhibitors; GLS enzymatic activity, qHTS titration; O94925
Target sequence (O94925 whole entry, looked up): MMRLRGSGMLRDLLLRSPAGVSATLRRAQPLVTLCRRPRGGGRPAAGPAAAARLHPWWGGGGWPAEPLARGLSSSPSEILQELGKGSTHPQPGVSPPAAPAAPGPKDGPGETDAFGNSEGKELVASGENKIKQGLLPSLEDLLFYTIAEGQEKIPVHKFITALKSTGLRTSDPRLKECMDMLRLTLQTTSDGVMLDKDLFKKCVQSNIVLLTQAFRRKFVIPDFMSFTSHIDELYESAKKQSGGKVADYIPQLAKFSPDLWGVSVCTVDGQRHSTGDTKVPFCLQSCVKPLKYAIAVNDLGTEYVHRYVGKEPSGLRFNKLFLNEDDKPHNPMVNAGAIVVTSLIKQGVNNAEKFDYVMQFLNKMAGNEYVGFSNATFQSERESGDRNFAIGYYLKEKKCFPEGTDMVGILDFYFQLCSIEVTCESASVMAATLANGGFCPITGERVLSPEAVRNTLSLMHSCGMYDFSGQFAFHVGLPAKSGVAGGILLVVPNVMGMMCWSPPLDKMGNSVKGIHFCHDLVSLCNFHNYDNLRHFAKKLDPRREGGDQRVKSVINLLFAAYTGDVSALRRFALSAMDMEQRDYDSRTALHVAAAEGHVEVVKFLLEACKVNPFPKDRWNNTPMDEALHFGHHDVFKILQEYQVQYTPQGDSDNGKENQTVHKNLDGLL
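hKGA in 45 mM KH2PO4 (pH 8.2), 0.02% Tween-20 with compound, then 1mM L-Glutamine (stock as added) plus glutamate oxidase/HRP/Amplex red coupling mix. Fluorescence read initially and after 30 min at RT; signal change reflects glutamate formation.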
PTHR1 agonist = agonists of human PTHR1 parathyroid hormone receptor; Potency, µM (highest dose often 115 µM), most hits filed as activators; Q03431; hit rate 0.075% among 410,000; HEK293 GP2 PTHR1 cells, GloSensor cAMP luminescence, 1 h; note: nearly all actives have a fitted effect of over 55% in size
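HEK-293-derived GP2 cells expressing PTHR1 and a GloSensor cAMP reporter, 3,000/well, plated overnight, given luciferin plus IBMX (each 0.5 mM as added) for 1 h at 37 °C, then compound for 1 h at 37 °C. Luminescence was read after 15 min at room temperature.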
Hits are given with their value; - = inactive; ? = inconclusive; . = no result shown; ! = not active in a repeat. Sampled rows, rich in hits. Any-hit rate of the full collection: about 2.3%. Calls come from the whole dose curve; as a rule, active = well fitted curve in the direction sought with a large enough effect; inconclusive = small, poorly fitted or top-dose-only effect, or another doubt; inactive = no such curve, though single readings can be large; an effect the other way counts as inactive or inconclusive.

SMILES	GLP-1R agonist	ALOX12 inh	GLP-1R inv ag	GRP78 ERSR act	GLS inh	PTHR1 agonist
COc1cccc(N2CCN(C(=O)c3ccc(NC(=O)c4nsc5ccccc45)cc3)CC2)c1	.	-	8.9µM	-	-	-
COCCN(C(=O)COC(=O)c1ccccc1Nc1ccccc1)c1c(N)n(Cc2ccccc2)c(=O)[nH]c1=O	-	?	13µM	-	-	-
CNC(=S)N/N=C(\C)c1ccc(C(C)(C)C)cc1	-	-	-	-	-	-
COc1ccc(NC(=O)c2cc(Br)c(Br)s2)cn1	-	13µM	?	-	-	-
CCOC(=O)C1=C(N)Oc2cc(O)ccc2C1c1ccc(Br)cc1 (configuration not stated)	-	25.1µM!	?	-	-	-
O=C(NCc1cccc(C(F)(F)F)c1)C1CC(c2ccccc2[N+](=O)[O-])=NO1 (configuration not stated)	-	-	?	-	-	-
O=C1S/C(=C\c2ccc(N3CCOCC3)o2)C(=O)N1Cc1c(F)cccc1Cl	-	32µM	-	-	?	-
Cc1nc(-c2ccc(C#N)cc2)cs1	-	32µM!	-	-	-	-
CCOc1ccc(NC(=S)N(CCc2c(C)[nH]c3ccc(C)cc23)Cc2ccco2)cc1	-	-	7.94µM	-	-	-
Cc1c(N=C2SCC(=O)N2/N=C\c2ccc(Br)cc2)c(=O)n(-c2ccccc2)n1C	-	-	8.9µM	-	-	-
OCC1(Cc2ccc(Cl)cc2)CCN(Cc2ccc3nsnc3c2)CC1	-	?	?	-	-	-
COc1ccc(-c2nc(P(=O)(OC)OC)c(NCc3cccnc3)o2)cc1	.	-	.	.	.	.
CN(CCOc1cccc(C(F)(F)F)c1)Cc1ccccc1	-	-	10µM	-	-	-
O=C(c1ccccc1)N1CCN(Cc2ccccc2)CC1	-	?	-	-	-	-
COc1ccccc1NC(=O)C(C)OC(=O)c1nn(C)c(=O)c2ccccc12 (configuration not stated)	.	-	.	.	.	.
Cc1cc(C)cc(NC(=O)Cc2csc(COc3cccc(C)c3)n2)c1	.	50µM	-	-	-	-
Cc1ccc(C)c(N2CCN(CC(=O)Nc3ccc4[nH]c(=O)[nH]c4c3)CC2)c1	-	-	-	-	-	-
O=C(NNc1cc(C(F)(F)F)ccc1Cl)c1ccc(=O)[nH]c1	-	?	3.55µM	-	-	-
COc1ccc(S(=O)(=O)N2CCc3ccccc32)cc1C(=O)N1CCN(c2ncccn2)CC1	.	39.8µM	.	.	.	.
CC1CCC(NCCNC(=O)c2ccco2)CC1 (configuration not stated)	-	2.82µM	-	-	-	-
O=C1CSC(=S)N1N=Cc1c(F)cccc1Cl	-	?	-	-	-	-
CC/C=C\CCCCO	.	-	.	.	.	.
Cc1ccc(NC(=O)CN(C)CC(=O)Nc2ccccc2C#N)cc1	-	-	-	-	-	-
Cc1ccc(NC(=S)Nc2ccccn2)cc1C	-	?	?	-	-	-
Cc1ccc(NC(=O)C2(NC(=O)c3cccc(N4C(=O)CSC4c4ccccc4)c3)CCCCC2)cc1 (configuration not stated)	-	-	6.3µM	-	-	-
SMILES	GLP-1R agonist	ALOX12 inh	GLP-1R inv ag	GRP78 ERSR act	GLS inh	PTHR1 agonist
Cc1ccc(C)c(Sc2ccc(NC(=O)c3ccc(C)c(C)c3)cc2)c1	.	-	.	.	.	.
CC(=O)c1cccc(NC(=O)C(C)Sc2ccccc2Cl)c1 (configuration not stated)	.	-	.	.	.	.
O=C(O)C1C2C=CC(C2)C1C(=O)NCc1ccc2c(c1)OCO2 (configuration not stated)	-	-	-	-	-	-
CCN1CCCC1CNCC(O)COc1ccc(C(C)(C)C)cc1C (configuration not stated)	-	-	5.01µM	-	-	-
Cc1cc(N2CCC3(CCCN(CC4CCC4)C3=O)C2)nc2ccccc12 (configuration not stated)	.	-	.	.	.	.
CC(NC(=O)CCC(=O)NC(C)C1COc2ccccc2O1)C1COc2ccccc2O1 (configuration not stated)	-	.	8.9µM	-	-	-
O=C1Cc2cc(-c3csc(NC4CC4)n3)ccc2N1	.	39.8µM	.	.	.	.
CC(=O)c1ccc(Nc2cc(C)nc3c(C)cc(C)cc23)cc1	-	-	8.9µM	-	-	-
Cc1ccc(Cn2c(C(C)Nc3nc(-c4ccc(F)cc4)cs3)nc3cc(Cl)c(Cl)cc32)cc1 (configuration not stated)	-	-	11µM	-	-	-
N#CC1=C(N)C2=CCCC[C@H]2[C@H](c2ccccc2)C1(C#N)C#N	-	-	4.5µM	-	-	-
CCN(c1ccc(OC)cc1)S(=O)(=O)c1ccc(-c2cc(C)no2)s1	-	-	7.9µM	-	-	-
CCN1C(=O)[C@H]2[C@@H](c3ccc(C)cc3)N[C@]3(CCCN(Cc4ccc(C(F)(F)F)cc4)C3=O)[C@H]2C1=O	-	?	?	-	-	-
Cn1cc(SCC(=O)Nc2nc3ccccc3s2)c2ccccc21	-	?	10µM	-	-	-
O=C(COc1ccc(F)cc1)Nc1ccc2c(=O)c3cccc(F)c3oc2c1	.	-	.	.	.	.
COC(=O)CC1c2cc(OC)c(OC)cc2CCN1Cc1nc(C2CC2)no1 (configuration not stated)	.	-	.	.	.	.
O=C(O)c1ccc(NC(=O)c2ccc(Br)o2)c(NC(=O)c2ccc(Br)o2)c1	.	-	.	.	.	.
COc1ccc(-c2csc(C(O)c3ccc(F)c(F)c3)n2)cc1 (configuration not stated)	-	?	11µM	-	-	-
Cn1c(/C=C/c2ccc(Cl)cc2)c([N+](=O)[O-])c(=O)n(C)c1=O	-	-	0.794µM	-	-	-
CN(C(=O)c1cc(C2CC2)nc2ccccc12)c1ccccc1	.	-	.	.	.	.
COP(=O)(OC)c1nc(-c2ccc(C)cc2)oc1N1CCOCC1	.	-	.	.	.	.
CCOC(=O)N1CCN(C(=O)c2ccc3nc(N4CCCCC4)sc3c2)CC1	-	-	-	-	-	-
O=C(NNC(=O)c1ccc([N+](=O)[O-])cc1)c1ccc(F)cc1	-	-	-	-	-	-
CCOc1ccc(NC(=O)c2c(NC(=O)CNCCN3CCOCC3)sc3c2CCC3)cc1	-	-	2.5µM	-	-	-
CC(N)(Cc1ccc(O)cc1)C(=O)O (configuration not stated)	.	.	.	-	.	.
C=C(C)C(=O)Nc1ccc(OC(F)(F)C(F)F)c(NC(=O)C(=C)C)c1	-	-	-	-	12.6µM	?
SMILES	GLP-1R agonist	ALOX12 inh	GLP-1R inv ag	GRP78 ERSR act	GLS inh	PTHR1 agonist
COc1cc([C@H]2c3[nH]c4ccccc4c3C[C@H]3C(=O)N4[C@@H](c5cc(OC)c(OC)c(OC)c5)c5[nH]c6ccccc6c5C[C@H]4C(=O)N23)cc(OC)c1OC	-	.	10µM	?	-	-
CCOC(=O)c1ccc2ncc(C(=O)OCC)c(NCCCOC(=O)C(C)(C)C)c2c1	.	-	.	.	.	.
O=C(O)CCCn1c(=S)[nH]c2c(sc3ccc([N+](=O)[O-])cc32)c1=O	-	17.8µM	-	-	?	-
N#CC1=C(N)C2=CCCC[C@H]2[C@H](c2ccc(Br)cc2)C1(C#N)C#N	-	.	-	-	-	-
CCOC(=O)c1c(C(F)(F)C(F)(F)C(F)(F)C(F)(F)F)n[nH]c1C	-	-	10µM	-	-	-
Cc1cc(SCC(=O)c2ccc3c(c2)OCCO3)nc2ccccc12	.	16µM	.	.	.	.
COc1ccccc1N1CCN(C(=O)CSc2nc3ccccc3nc2N2CCCCC2)CC1	-	-	5µM	-	-	-
O=C(Nc1cc(Cl)ccc1Oc1ccccc1)C1=COCCO1	-	?	?	-	-	-
CN1C[C@H](NC(=O)NC2(c3ccccc3)CCOCC2)CCC[C@@H](C(=O)NCc2cc(F)cc(F)c2)CC1=O	.	22µM	.	.	.	.
CC(=O)c1cccc(OCC(O)CNCCc2ccc(Cl)cc2)c1 (configuration not stated)	-	?	-	-	-	-
Cc1ccc(-n2sc3ccccc3c2=O)cc1S(=O)(=O)N1CCCCC1	-	0.0891µM	-	-	6.31µM	-
